Assay outcomes from PubChem BioAssay.
In the library only some 18% were active in any assay of this set; here they are far more common.
TDP1 inh = inhibitors of human tyrosyl-DNA phosphodiesterase TDP1; Q9NUW8; recombinant TDP1, AlphaScreen DNA substrate cleavage; Potency, µM (doses to about 130 µM), most hits filed as inhibitors; 350,000 compounds, 0.28% hits; further: nearly all actives have a fitted effect of over 40% in size
Target sequence (Q9NUW8 whole entry, looked up): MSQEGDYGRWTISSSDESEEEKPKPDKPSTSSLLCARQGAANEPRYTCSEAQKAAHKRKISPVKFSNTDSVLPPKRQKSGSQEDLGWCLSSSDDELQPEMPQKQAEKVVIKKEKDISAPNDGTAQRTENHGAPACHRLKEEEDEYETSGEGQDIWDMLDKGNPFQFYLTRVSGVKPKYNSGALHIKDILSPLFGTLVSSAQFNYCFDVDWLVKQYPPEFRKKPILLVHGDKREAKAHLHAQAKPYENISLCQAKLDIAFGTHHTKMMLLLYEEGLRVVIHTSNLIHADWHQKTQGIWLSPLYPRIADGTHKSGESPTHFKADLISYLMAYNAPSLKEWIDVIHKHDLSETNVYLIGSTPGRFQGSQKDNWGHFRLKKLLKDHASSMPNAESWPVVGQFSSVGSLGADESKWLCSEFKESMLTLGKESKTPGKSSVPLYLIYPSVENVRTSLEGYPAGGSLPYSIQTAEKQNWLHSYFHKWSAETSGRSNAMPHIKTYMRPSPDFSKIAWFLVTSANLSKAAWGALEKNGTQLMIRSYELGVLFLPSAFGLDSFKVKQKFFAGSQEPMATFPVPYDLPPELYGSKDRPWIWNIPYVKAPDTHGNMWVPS
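Here, a 5' biotin and 3' phosphotyrosine-FITC DNA oligonucleotide reports Tdp1 activity: intact substrate bridges AlphaScreen beads, while cleavage leaves a 3' phosphate and drops signal. All incubations at room temperature.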
Six1-Eya2 blk = inhibitors of human Six1/Eya2 interaction; AlphaScreen GST-Six1/His-Eya2 binding, biochemical; hits give low values; activity change, % (no concentration beside the values); 360,000 compounds, 0.56% hits; in the data active means activity change below about -65%; inconclusive means mostly about -30% to -63%
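AlphaScreen with GST-Six1 and His-Eya2 (5X mix: 250 nM and 500 nM), glutathione donor and nickel acceptor beads; buffer 50 mM Tris pH 8.0, 300 mM NaCl, 1 mM TCEP; 1 h at 37 C in the dark.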
DT40 TDP1 CPT = growth inhibition of DT40 Tdp1-/-;hTDP1 cells with camptothecin (screen for TDP1 inhibitors); AID 686979; chicken DT40 Tdp1-/-;hTDP1 cells + 20 nM CPT, ATP luminescence, 48 h; Potency, µM (series often up to 46.2 µM), actives largely listed as inhibitors; 420,000 compounds, 12% hits; further: nearly all actives have a fitted effect of over 55% in size
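Cell growth measured by CellTiter-Glo luminescence after a minimum 48 h, 37 C compound exposure with 20 nM CPT in Tdp1-knockout DT40 cells stably expressing hTDP1, seeded 400/well; qHTS titration format.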
CtBP-E1A inh = blocks the CtBP interaction with E1A | activity change, % (concentration not given with the values) | AlphaScreen GST-E1A/His-CtBP binding, 1536-well; hits give low values | 340,000 compounds, 0.49% hits; in the data active means activity change below about -65%; inconclusive means mostly about -30% to -63%
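Steps: dispense buffer (Tris pH 8.0, NaCl 300 mM, TCEP 1 mM, BSA, Tween 20); add 5X protein mix (GST-E1A, His-CtBP, 125 nM each); pin 23 nL compound; 2 h at 37 °C, dark; add 5X beads (50 ug/mL); 1 h; read.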
DT40 TDP1 no CPT = qHTS for Inhibitors of human tyrosyl-DNA phosphodiesterase 1 (TDP1): qHTS in cells in absence of CPT | Potency, µM (series often up to 46.2 µM), hits mostly inhibitors | AID 686978, 2013 | DT40 Tdp1-/- hTDP1 cells, no CPT, ATP luminescence, 48 h | 420,000 compounds, 15% hits; further: nearly all actives have a fitted effect of over 55% in size
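Seeded 400 DT40-hTDP1 cells/well (vehicle DMSO, no 20 nM CPT); pinned compounds; ≥48 hr at 37 °C; CellTiter-Glo luminescence as viability measure.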
IL1B secr inh = blocks inflammasome-driven IL-1 beta release | THP-1 LPS/ATP IL-1B secretion, AlphaLISA, 16 h; hits give low values | activity change, % at 57.5 µM | 360,000 compounds, 4.7% hits | AID 743279; in the data active means activity change below about -50%; inconclusive means mostly about -30% to -49%
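Secreted IL-1B measured by AlphaLISA bead assay after 16 h compound exposure of THP-1 cells; compounds (final up to 57.5 uM) added 1 h before LPS (250 ng/mL) and ATP (1.25 mM) stimulation; lower signal means less secretion.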
A number is an active result; . = inactive; ? = inconclusive; / = no result given; ! = repeats disagree. Unless noted, the call rests on the fitted dose curve; in most records, active means well fitted curve in the direction sought with a large enough effect; inconclusive means small, poorly fitted or top-dose-only effect, or another doubt; inactive means no such curve, though single readings can be large; an effect the other way counts as inactive or inconclusive.

SMILES	TDP1 inh	Six1-Eya2 blk	DT40 TDP1 CPT	CtBP-E1A inh	DT40 TDP1 no CPT	IL1B secr inh
COc1ccc(-c2nc3ccc(N4CCN(C)CC4)cc3c(=O)[nH]2)cc1	.	.	.	/	?	.
NC(=O)C1(Nc2ccccc2)CCCC1	/	.	.	.	.	.
CCCOc1ccc(CCC(=O)N/N=C/c2ccncc2)cc1	.	.	26µM	.	?	.
COc1ccc(C(=O)c2cn(CC(=O)Nc3ccc4c(c3)OCO4)c3ccc(OC)cc3c2=O)cc1	.	/	?	/	?	/
c1cc(Nc2ncnc3sc4c(c23)CCC4)ccn1	.	.	?	.	?	.
Cc1cccc(NC(=O)Cn2c(=O)n(Cc3ccco3)c(=N)c3c4c(sc32)COC(C)(C)C4)c1	.	.	?	.	?	.
O=C(COc1ccccc1)Nc1ccccc1C(=O)NC1CC1	/	.	.	.	?	.
Cc1ccc(S(=O)(=O)N2CCC[C@H]2C(=O)OCCN2C(=O)c3ccccc3C2=O)cc1	.	.	.	.	.	.
CCN(CC)c1ccc(NC(=O)c2cnn(-c3ccccc3)c2-n2cccc2)c(C)c1	.	/	15µM	/	10µM	/
Cc1cc(C(=O)NN)c2cc(Br)ccc2n1	.	.	.	.	.	.
CCCNC(=O)C1(C)CCCN(C(=O)Cc2ccc(OC)c(OC)c2)C1 (stereo unspecified)	/	.	.	.	.	.
COc1ccccc1NC(=O)N1CCC(c2nc3cc(C)c(C)cc3[nH]2)CC1	.	.	3.7µM	.	1.8µM	.
CC1CCc2c(C(=O)NCc3ccco3)csc2C1 (stereo unspecified)	.	.	?	.	15µM	-79
C/C(=N\NC(=O)NC1CCCCC1)C1CCCCC1	.	.	.	.	.	.
Cc1ccc(C(=O)NCC(=O)N/N=C/c2cccs2)cc1[N+](=O)[O-]	.	.	.	.	.	.
O=C(Nc1ccc(F)cc1)Nc1nnc(-c2ccncc2)s1	.	.	?	.	21µM	.
CN(C)CCCCOc1ccc(Br)cc1Cl	?	.	?	.	?	.
O=C(NCC1CCCO1)c1ccc(NC(=O)C2CC=CCC2C(=O)O)cc1 (stereo unspecified)	.	.	.	.	.	.
CC(=O)N(c1ccc(C(C)C)cc1)C1C=CS(=O)(=O)C1 (stereo unspecified)	.	.	.	.	.	.
Cc1ccc(NC(=O)NCc2cccnc2)cc1	.	.	.	.	.	-53.0
CC1(C)Cc2c(c(-c3ccco3)nc3sc4c(NCCN5CCOCC5)ncnc4c23)CO1	.	.	8.2µM	.	20.6µM	-181.2
CC1CCN(S(=O)(=O)c2ccc(C(=O)N3CCCC(C(F)(F)F)C3)cc2)CC1 (stereo unspecified)	.	.	18µM	.	?	?
COc1ccc(-c2noc(N3CCC(C(=O)Nc4ccc(F)cc4)CC3)n2)cc1	/	.	.	.	.	.
COC(=O)c1ccc(NC(=O)C2CCCN2C(=O)Nc2cccc(C(C)=O)c2)cc1 (stereo unspecified)	.	.	.	.	.	.
CCSc1nn(CC(=O)Nc2cccc(CC)c2)c(N)c1S(=O)(=O)c1ccccc1	.	/	?	/	15µM	/
SMILES	TDP1 inh	Six1-Eya2 blk	DT40 TDP1 CPT	CtBP-E1A inh	DT40 TDP1 no CPT	IL1B secr inh
O=C(Nc1ccn(CCCNCC(c2ccccc2)c2ccccc2)c(=O)n1)OCc1ccccc1	/	.	?	.	23µM	?
COc1ccc(C(=O)C[n+]2ccccc2/C=N/O)cc1	.	.	?	.	.	.
CCOC(=O)c1c(C)oc2nc(C)nc(NCCc3ccc(Cl)cc3)c12	.	/	?	/	13µM	/
COc1cccc(/C=N/NC(=O)c2ccc(=O)[nH]n2)c1O	.	-79	23µM	/	15µM	.
COc1ccc(S(=O)(=O)N2CCN(c3ccc(C)cc3C)CC2)cc1OC	.	.	21µM	.	?	.
O=C(N/N=C\c1c(O)ccc2ccccc12)c1ccc(O)cc1	/	-65	?	?	6.5µM	.
Cc1[nH]c(=O)[nH]c(=O)c1NC(=O)c1ccc(OC(C)C)cc1	.	.	.	.	.	.
O=C(COc1cccc2c1CCN(Cc1ccc(Br)cc1)C2=O)N1CCOCC1	.	.	?	.	23µM	-63
CN(C)c1ccc(/C=C/c2ccnc3c(Cl)cccc23)cc1	/	/	11µM	/	7.9µM	/
COc1ccc(NS(=O)(=O)c2ccc(C(=O)NCC3(N4CCOCC4)CCCCC3)cc2)cc1	.	.	?	.	?	.
CCc1noc(C)c1C(=O)OCC(=O)Nc1nc(-c2ccc(F)c(F)c2)cs1	.	.	?	.	14.6µM	-79.8
Cc1ccc(CNC(=O)c2cc(-c3ccc(C)c(C)c3)nc3ccccc23)cc1	.	/	?	/	?	/
O=C(/C=C/c1ccccc1)Nn1cnnc1	.	.	.	.	.	.
CC(OC(=O)C(C)N1C(=O)C2C3C=CC(C4CC34)C2C1=O)C(=O)c1ccccc1 (stereo unspecified)	.	.	.	.	.	.
O=C(/C=C/c1cccc([N+](=O)[O-])c1)Nc1ccc(NC(=O)c2cccs2)cc1	.	.	.	.	.	.
CCOc1ccc(S(=O)(=O)Nc2ccc(C(=O)NCC3(N4CCCCC4)CCCCC3)cc2)cc1	/	.	?	.	20.6µM	.
COc1ccc(-c2cc(C(=O)N(C)Cc3ccccc3)no2)cc1OC	.	.	.	.	.	.
COc1ccccc1C(c1nnnn1Cc1ccco1)N1CCN(c2cccc(C)c2C)CC1 (stereo unspecified)	.	.	18µM	.	16µM	?
Cc1ccc(C#CC[N+](C)(C)CC#Cc2ccccc2)cc1	.	.	2.1µM	.	1.8µM	-77
O=C(c1ccc(OC2CCN(C(=O)C3CC3)CC2)cc1)N(CCO)Cc1ccccc1	.	.	.	.	.	.
COc1ccc(C(=O)n2cc(C(C)=O)c3ccccc32)cc1	/	.	10.3µM	/	14.6µM	.
O=c1c2cnn(-c3ccccc3)c2nc(-c2cccs2)n1-c1ccc(Cl)cc1	.	.	0.46µM	.	0.58µM	.
CC(C)NC(=O)CSc1nnc2sc3ccccc3n12	.	.	.	.	.	.
Cc1ccccc1NC(=O)Cn1c(O)c(N=NC(=O)c2ccccc2O)c2ccccc21	.	.	?	.	5.8µM	.
O=C(c1cc2c(s1)-c1ccccc1OC2)N1CCN(c2ccccc2)CC1	.	.	?	.	?	.
CCOc1ccccc1NC(=O)COc1cccc2c(=O)n(CCOC)ccc12	.	/	11.6µM	/	13µM	/
CCN(C[C@H]1N[C@@](Cc2ccccc2)(C(=O)OC)[C@H]2C(=O)N(Cc3ccccc3)C(=O)[C@@H]12)C(=O)Nc1ccc(F)cc1	.	.	?	.	16µM	?
